Results reported in PubChem BioAssay AID624296 (National Center for Advancing Translational Sciences (NCATS), 2012).
Hit rate of the full screen: of about 350,000 compounds, about 9,900 (2.8%) were called active. Entries that show only a call come without a potency. Roughly 15% stayed inconclusive and do not appear here. The sample holds actives, similar compounds and a random draw of the others, so the mix is not that of the screen. Calls follow the shape of the dose curve; as a rule, active = well fitted activation curve with a large enough effect; inconclusive = small, poorly fitted or top-dose-only effect; inactive = no such curve, though single readings can be large or run the other way.

Assay: A quantitative high throughput screen for small molecules that induce DNA re-replication in MCF 10a normal breast cells. Also: nearly all actives have a fitted effect of over 50% in size.
Conditions: MCF 10A DNA re-replication, Hoechst nuclear intensity, 48 h; series mostly up to 46.1 µM
Excerpt: H Molecular Libraries Probe Production Network [MLPCN]
NIH Chemical Genomics Center [NCGC]
Assay Provider: Melvin DePamphilis, NICHD, NIH
Eukaryotic cells normally restrict genome duplication to once per cell division. When this process is aberrant, DNA re-replication occurs when cells reinitiate DNA replication before the first round of replication is complete. DNA re-replication induces the DNA damage response, arrests cell proliferation, and triggers apoptosis. The cell cycle components cyclin A, Cdt-1, Cdc6 and geminin are critical regulators of this process and their misregulation results in DNA re-replication in normal and cancer cells. To identify compounds that induce re-replication in normal cells, an image-based assay was used to measure DNA content of nuclei, as detected by the fluorescent DNA binding dye, Hoechst. Cell nuclei were imaged by a fluorescence scanning plate imager and compounds that induce DNA re-replication were identified by the increase of nuclei with elevated fluorescence intensity
For screening, 250 cells in 5 uL/well were dispensed into black clear 1536-well plates (Aurora) using a solenoid-based dispenser. Following transfer of 23 nL compound or DMSO vehicle by a pin tool, the plates were incubated 48 hr at 37 C and 5% CO2. After addition of 1 uL/well Hoescht stain, the plates were incubated 40 min at 37 C, 5% CO2 and total intensity of fluorescent objects (nuclei) were enumerated by an Acumen Explorer Ex3 (TTP LabTech) fluorescence scanning plate imager (405 nm excitation, 500-530 nm emission).
Keywords: NIH Roadmap, MLPCN, MLI, MLSMR, qHTS, NCGC, DNA replication, cancer
Potency is read from the fitted curve at half-maximal effect.

Q: For `CC1CC(C)CN(C(=O)COC(=O)c2ccc3ncsc3c2)C1` (stereo unspecified), which Potency is on record?
A: inactive

Q: With `C[C@H](CO)N1C[C@H](C)[C@@H](CN(C)S(=O)(=O)c2ccc(F)cc2)Oc2ccc(NC(=O)CCC(F)(F)F)cc2C1=O` as the molecule, how does the Potency read?
A: inactive

Q: For `CCn1nc(C)c(/C=N/NC(=O)Cc2ccc(Cl)cc2)c1C`, which Potency is on record?
A: inactive

Q: With `CCn1nc(C)c(NC(=O)/C=C/c2ccc(OC)c(COc3ccc(Br)cc3)c2)c1C` as the molecule, how does the Potency read?
A: 8.2 µM (active)

Q: Which Potency does the source give for `COC(=O)c1ccc2c(=O)n(CC3CCCO3)c(=S)[nH]c2c1` (stereo unspecified) here?
A: 23.1 µM (active)

Q: Which Potency does the source give for `O=C(CSc1nnc(Nc2ccccc2F)s1)NC1CCCC1` here?
A: inactive

Q: With `CCOC(=O)/C=c1\s/c(=C\c2ccc(C#N)cc2)c(=O)n1CC(=O)Nc1cccc(C)c1C` as the molecule, how does the Potency read?
A: 2.91 µM (active)

Q: With `CC(=O)NC1=NN(C(C)=O)C(C)(c2ccc(Cl)s2)S1` (stereo unspecified) as the molecule, how does the Potency read?
A: 8.2 µM (active)

Q: With `COc1cc(OC)c(N2CC(C(=O)Nc3cc(Cl)ccc3N3CCOCC3)CC2=O)cc1Cl` (stereo unspecified) as the molecule, how does the Potency read?
A: 18.4 µM (active)

Q: For `Cc1ccnc(SCC(=O)Nc2cccc(S(=O)(=O)N3CCOCC3)c2)n1`, which Potency is on record?
A: inactive

Q: For `COCCNC(=O)c1ccc2nc(Cc3ccc(OC)c(OC)c3)oc2c1`, which Potency is on record?
A: 3.26 µM (active)

Q: With `CC1CN(Cc2ccccc2)C(=S)NC1=O` (stereo unspecified) as the molecule, how does the Potency read?
A: inactive

Q: Which Potency does the source give for `O=C(CN1C(=O)C2C3CCC(C3)C2C1=O)Oc1ccc2ccccc2c1` (stereo unspecified) here?
A: inactive

Q: For `Cc1ccc(NC(=O)C(C)OC(=O)C2CC3CCCC(C2)C3=O)cc1S(=O)(=O)N1CCOCC1` (stereo unspecified), which Potency is on record?
A: inactive

Q: With `Cc1sc(NC(=O)C2=COCCO2)c(C#N)c1C` as the molecule, how does the Potency read?
A: inactive

Q: For `O=C1c2ccccc2C(=O)C1C(=O)C1CC1`, which Potency is on record?
A: inactive

Q: For `Cc1ccc(S(=O)(=O)N2C3C=CC(C3)C2C(=O)O)cc1` (stereo unspecified), which Potency is on record?
A: inactive

Q: For `COc1ccccc1C(=O)Nc1ccc(OCC(=O)N2CCCCC2)cc1`, which Potency is on record?
A: inactive

Q: With `O=C(Nc1ccccc1)c1nnsc1S(=O)(=O)c1ccc(Cl)cc1` as the molecule, how does the Potency read?
A: 13 µM (active)

Q: Which Potency does the source give for `Cc1cc(NC(=O)c2cc3ccccc3o2)no1` here?
A: inactive

Q: With `CCOCc1c(C(=O)N2CCN(Cc3ccc(Br)s3)CC2)oc2ccccc12` as the molecule, how does the Potency read?
A: inactive

Q: With `COc1ccc(NC(=O)CNC(=O)Cc2ccccc2)cc1OC` as the molecule, how does the Potency read?
A: inactive

Q: With `CCN(CC(=O)Nc1ccc(OC)cc1)C(=O)c1ccc(Cl)c(S(=O)(=O)N2CCCC2)c1` as the molecule, how does the Potency read?
A: inactive

Q: Which Potency does the source give for `CC(C)(C)c1ccc(/C=C/C(=O)Nc2ncccn2)cc1` here?
A: inactive

Q: For `Cc1cc(NC(C)C)n2c(nc3ccccc32)c1C#N`, which Potency is on record?
A: inactive

Q: With `COc1cc(/C=N/O)ccc1OCc1ccc([N+](=O)[O-])cc1` as the molecule, how does the Potency read?
A: inactive

Q: For `Cc1noc(C)c1NC(=O)Nc1cccc2c1O[C@H](CN(C)S(=O)(=O)c1c(C)noc1C)[C@@H](C)CN([C@H](C)CO)C2=O`, which Potency is on record?
A: inactive

Q: For `CC(C)(C)[C@H]1C=C(C(=O)NCc2ccccc2)O[C@@H](OCc2ccc(CO)cc2)C1`, which Potency is on record?
A: inactive

Q: For `O=C(CC1SC(N2CCOCC2)=NC1=O)Nc1ccccc1F` (stereo unspecified), which Potency is on record?
A: inactive

Q: With `CSc1ncc(Sc2ccccc2)c(C(=O)O)n1` as the molecule, how does the Potency read?
A: inactive

Q: With `CCOC(=O)[C@@H]1[C@H]2COc3ccc(Br)cc3[C@H]2N2C(=O)N(c3ccc(C)cc3)C(=O)[C@@]12C` as the molecule, how does the Potency read?
A: inactive

Q: For `Cc1nc(N2CCOCC2)sc1C(=O)NN`, which Potency is on record?
A: inactive

Q: For `COc1cc2c(cc1OC)C(c1ccc(C)o1)CC(=O)N2` (stereo unspecified), which Potency is on record?
A: inactive

Q: Which Potency does the source give for `COc1ccc(CCC(=O)Nc2ccc(Cl)c(S(=O)(=O)N3CCOCC3)c2)cc1OC` here?
A: inactive

Q: Which Potency does the source give for `COc1ccccc1C1C2=C(COC2=O)Nc2cc3c(cc21)OCO3` (stereo unspecified) here?
A: inactive

Q: For `CCCN(C(=O)CSc1nnc(N)s1)c1c(N)n(Cc2ccccc2)c(=O)[nH]c1=O`, which Potency is on record?
A: inactive

Q: With `CC(=O)NCc1ccc(-c2csc(NC(=O)CCCc3nc4ccccc4c(=O)[nH]3)n2)cc1` as the molecule, how does the Potency read?
A: inactive

Q: Which Potency does the source give for `CCOc1ccc(C(=O)CCN2CCOCC2)cc1` here?
A: 18.4 µM (active)

Q: Which Potency does the source give for `CCN=C1SC(CC(=O)Nc2ccc(C)cc2)C(=O)N1CC` (stereo unspecified) here?
A: inactive

Q: For `COC(=O)c1ccc(C(=O)NC2CC(C)(C)Cc3c2cnn3-c2ccc(F)cc2)nc1` (stereo unspecified), which Potency is on record?
A: 20.6 µM (active)

Q: For `O=C(CN1C(=O)NC2(CCCCCCC2)C1=O)NCc1ccc(F)cc1`, which Potency is on record?
A: inactive

Q: For `Cc1ccc(C(=O)OCC(=O)NCc2cc(C)c(O)c(C)c2)cc1S(=O)(=O)N1CCCCC1`, which Potency is on record?
A: inactive

Q: Which Potency does the source give for `COc1ccccc1-c1nnc(-c2ccc(F)cc2)o1` here?
A: inactive

Q: For `CC(NC(=O)CN(C)S(=O)(=O)c1ccc(F)cc1)C1CC2CCC1C2` (stereo unspecified), which Potency is on record?
A: inactive

Q: Which Potency does the source give for `COc1cc(OC)cc(C(=O)NC(C(=O)N2CCC2)C(C)C)c1` (stereo unspecified) here?
A: inactive

Q: Which Potency does the source give for `Cc1ccc(C2CC(=O)NC(SCC(=O)OCc3ccccc3)=C2C#N)o1` (stereo unspecified) here?
A: 20.6 µM (active)

Q: Which Potency does the source give for `O=C(Nc1ccccc1N1CCCC1)c1ccc2ccccc2c1` here?
A: inactive

Q: For `S=C1SCN(CCN2CCOCC2)CN1Cc1ccccc1`, which Potency is on record?
A: inactive

Q: For `CCN(CC(=O)Nc1ccc(NC(C)=O)cc1)C(=O)CSC(=S)N1CCCC1`, which Potency is on record?
A: inactive

Q: For `N#Cc1c2c(c(-c3ccccc3)[nH]c1=O)CCCC2`, which Potency is on record?
A: inactive

Q: For `COc1cc(C(=O)CCc2ccc3c(c2)OCO3)cc(OC)c1OC`, which Potency is on record?
A: inactive
